# Screening data as filed in PubChem BioAssay.
# Sampled rows, rich in hits. Any-hit rate of the full collection: about 4%.
# CSC inhib – cancer stem cell inhibition; inhibition, % at 7.5 µM; AID 2717; hit rate 1.1% among 300,000; cancer stem cell-like cells viability, luminescence; in the data active = inhibition above about 75%; tested in HMLE shEcad cells
# Mdm2 MdmX PPI – disrupts the human Mdm2-MdmX interaction | inhibition, % at 8 µM | O15151+Q00987 | SaOS-2 split-luciferase Mdm2/MdmX complementation, luminescence | AID 485346 | hit rate 3% among 330,000;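 active = inhibition of at least 50% at 8 µM in the primary screen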
# Target sequence (O15151 whole entry, looked up): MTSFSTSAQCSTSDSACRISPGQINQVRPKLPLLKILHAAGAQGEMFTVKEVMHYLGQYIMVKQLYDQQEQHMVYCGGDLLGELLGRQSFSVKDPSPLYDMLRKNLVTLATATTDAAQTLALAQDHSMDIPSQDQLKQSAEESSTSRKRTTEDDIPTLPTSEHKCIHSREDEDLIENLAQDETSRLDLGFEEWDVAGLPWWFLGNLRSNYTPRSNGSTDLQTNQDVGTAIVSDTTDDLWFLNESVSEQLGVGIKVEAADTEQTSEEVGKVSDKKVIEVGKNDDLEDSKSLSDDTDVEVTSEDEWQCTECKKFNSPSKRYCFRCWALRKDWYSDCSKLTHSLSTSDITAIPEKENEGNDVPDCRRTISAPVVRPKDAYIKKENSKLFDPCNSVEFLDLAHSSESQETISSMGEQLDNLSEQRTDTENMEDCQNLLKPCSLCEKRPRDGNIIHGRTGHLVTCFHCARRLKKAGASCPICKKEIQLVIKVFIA
# Target sequence (Q00987 whole entry, looked up): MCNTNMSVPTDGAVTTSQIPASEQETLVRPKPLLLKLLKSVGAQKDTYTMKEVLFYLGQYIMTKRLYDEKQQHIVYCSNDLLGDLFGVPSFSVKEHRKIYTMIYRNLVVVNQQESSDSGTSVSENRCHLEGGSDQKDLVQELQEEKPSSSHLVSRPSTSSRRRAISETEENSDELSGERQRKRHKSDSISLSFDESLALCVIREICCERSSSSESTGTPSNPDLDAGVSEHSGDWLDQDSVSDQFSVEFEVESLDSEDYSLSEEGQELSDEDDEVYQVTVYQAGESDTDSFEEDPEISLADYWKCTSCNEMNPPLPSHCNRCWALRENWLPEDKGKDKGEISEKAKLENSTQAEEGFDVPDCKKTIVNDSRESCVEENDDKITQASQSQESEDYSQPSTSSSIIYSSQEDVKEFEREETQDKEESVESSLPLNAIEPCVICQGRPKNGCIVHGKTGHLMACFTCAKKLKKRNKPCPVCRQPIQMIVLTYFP
# PAX8 reporter – PAX8 transcriptional activity inhibition; RMG-I TPO-luciferase reporter, SteadyGlo, 24 h; inhibition, % at 12.6 µM; hit rate 1.2% among 360,000;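 active = mean replicate inhibition at least 60% with every replicate also reaching 60%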;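 note: luciferase light reporting Pax8 driven TPO promoter activity; plate controls were median of neutral control wells for no effect and mitoxantrone controls for full effect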
# Shn3 inh set2 – reduces Shn3 3'UTR luciferase signal in osteoblasts; Clone20 osteoblast Shn3 3'UTR firefly luciferase, 24 h; inhibition, % at 12.5 µM; hit rate 0.52% among 360,000; AID 588674;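 active = mean inhibition of at least 75% with every replicate also reaching 75%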;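 note: 0% = median of neutral control wells and 100% = pilot-screen positive control compound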
# Beta cell apopt – blocks beta cell apoptosis; INS-1E cytokine-induced death, ATP luminescence, 48 h; percent of positive-control rescue, neutral wells zero; protection from apoptosis, % (no concentration beside the values); hit rate 0.8% among 300,000; AID 435005;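 active = Every replicate reaches about 75%, or at least half do and their mean reaches it too, limit read from the data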;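 note: 0% = cytokine-treated negative control wells and 100% = positive control rescue; higher means more ATP so stronger rescue from cytokine killing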
# Gli-Sufu block – blocks Gli-Sufu signaling in a luciferase reporter | Sufu-KO-LIGHT fibroblasts, Gli luciferase reporter luminescence | inhibition, % at 5 µM | hit rate 0.74% among 340,000 | AID 588413;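 active = inhibition above about 55%, limit read from the data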;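 note: 0% = DMSO-treated cells and 100% = wells with medium but no cells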
# Mdm2-MdmX conf – confirmation of human Mdm2/MdmX interaction inhibitors. AID 489028. shares compounds with Mdm2 MdmX PPI. hit rate 55% among 10,000. Mdm2-MdmX binding, luminescent assay. inhibition, % at 8 µM; in the data active = inhibition above about 40%
# FLuc counter – inhibits full-length luciferase, flagging false Mdm2/MdmX hits. SaOS-2 full-length luciferase counterscreen, luminescence. shares compounds with Mdm2 MdmX PPI. inhibition, % at 8 µM. hit rate 77% among 6,200;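 active = mean inhibition at 8 µM reaching about 37%, which flags the compound as non-specific, limit read from the data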;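 note: p53-null SaOS-2 cells with luciferase driven by a doxycycline-inducible promoter; compound on cells about two nights before reading with doxycycline added after day one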
# * = called active by the depositor; . = no result given.
SMILES,CSC inhib,Mdm2 MdmX PPI,PAX8 reporter,Shn3 inh set2,Beta cell apopt,Gli-Sufu block,Mdm2-MdmX conf,FLuc counter
COc1cc(/C=C/C(=O)c2c(O)n(CCc3ccccc3)c(=O)[nH]c2=O)ccc1O,-11.4,53.4*,19.2,-5.0,-6.5,1.3,46.0*,47.7*
O=C(Cc1ccccc1)N1C[C@H]2[C@@H](c3ccccc31)[C@@H](CO)N2Cc1ccccc1,.,.,4.6,.,.,.,.,.
C/C=C/c1ccc(C2[C@@H]3CN(Cc4cccnc4)C[C@H]2N3)cc1 (stereo partly specified),.,.,1.7,.,.,.,.,.
O=[N+]([O-])c1cc(F)c(N2CCCCCC2)cc1N1CCNCC1,55.4,52.3*,0.6,-17.7,9.5,13.3,26.6,.
CC1=NCCc2c1[nH]c1cc(O)ccc21,-11.3,2.8,-17.9,2.6,7.0,-1.6,.,.
C/C=C(\C)C(=O)N[C@@H](c1ccccc1)[C@@H](O)C(=O)O[C@H]1C[C@@]2(O)[C@@H](OC(=O)c3ccccc3)C3[C@](C)(C(=O)[C@H](O)C(=C1C)C2(C)C)[C@@H](O)C[C@H]1OC[C@@]31OC(C)=O (stereo partly specified),62.9,53.3*,.,1.5,.,-2.0,64.8*,41.0*
C[C@@H]1O[C@@H](O[C@H]2C[C@@H](O)[C@]3(CO)[C@H]4[C@H](O)C[C@]5(C)[C@@H](C6COC(=O)C6)CC[C@]5(O)[C@@H]4CC[C@]3(O)C2)[C@H](O)[C@H](O)[C@H]1O (stereo partly specified),82.0*,57.7*,105.1*,-3.1,-2.8,1.8,67.4*,26.8
O=c1[nH]c(=O)n(CCc2ccccc2)c(O)c1C=NCCN1CCNCC1,3.9,-2.4,.,-7.9,-1.9,.,.,.
COC(=O)C(C)Oc1cc(C)cc2oc(=O)c3c(c12)CCC3 (stereo unspecified),-18.8,52.3*,.,-35.7,-0.2,-2.8,27.2,.
O=C(/C=C/c1ccccc1)c1c(O)n(CCc2ccccc2)c(=O)[nH]c1=O,41.7,69.1*,5.1,3.9,1.5,-11.2,37.4,.
O=C1CN=C(c2ccc(F)cc2)c2oc3ccccc3c2N1,-4.8,17.7,0.2,-8.6,5.8,1.1,.,.
CC(=O)c1c(C)n(C2CCCCC2)c2ccc(O)cc12,3.6,81.9*,-11.6,14.4,.,-18.1,81.8*,47.9*
C/C=C(\C)C(=O)N[C@@H](c1ccccc1)[C@@H](O)C(=O)O[C@H]1C[C@@]2(O)[C@@H](OC(=O)c3ccccc3)C3[C@](C)(C(=O)[C@H](OC(C)=O)C(=C1C)C2(C)C)[C@@H](O)C[C@H]1OC[C@@]31OC(C)=O (stereo partly specified),39.7,34.5,.,24.1,13.4,-9.5,.,.
Cc1ccc(C)c(NP(=O)(Oc2ccccc2)Oc2ccccc2)c1,45.6,57.9*,42.5,3.5,4.9,6.4,71.8*,68.1*
C#CCCC[C@@H]1OC(=O)CNC(=O)C([C@@H](C)CC)NC(=O)[C@@H]2CCCN2C(=O)C([C@@H](C)CC)OC(=O)[C@H](Cc2ccccc2)N(C)C(=O)[C@H](C(C)C)NC(=O)C1(C)C (stereo partly specified),.,.,-4.9,16.0,.,.,.,.
C/C=C/c1ccc([C@H]2[C@H]3CN(C(=O)Cc4ccncc4)CCCCN3[C@H]2CO)cc1,.,.,7.6,.,.,.,.,.
COc1cc(C)c(CN2CC=C(c3ccc(F)cc3)CC2)cc1C,27.0,34.7,-6.2,13.6,-0.7,23.0,.,.
O=c1c2ccccc2nc(-c2cccs2)n1-c1ccccc1,2.1,6.4,.,5.8,0.2,10.8,.,.
CCCCn1c(O)c(C(C)=NCc2ccc3c(c2)OCO3)c(=O)[nH]c1=O,5.6,28.7,12.2,14.7,-5.6,-5.7,.,.
Cc1c(C(=O)c2cccc3ccccc23)c2cccc3c2n1[C@H](CN1CCOCC1)CO3,100.1*,91.5*,100.7*,13.7,.,-4.4,57.4*,93.5*
CC(C)(C)c1nc(N2CCN(C(=O)c3ccco3)CC2)c2nnn(Cc3ccccc3Cl)c2n1,119.0*,57.4*,.,18.9,21.1,24.0,9.2,.
Cc1cc(O)c2c(c1)C(=O)C13C(=C2O)C(=O)[C@H]2[C@@H](O)[C@@H]1[C@H]1[C@H](O)[C@@H]3C(=O)C3=C(O)c4c(O)cc(C)cc4C(=O)C312 (stereo partly specified),73.0,86.4*,.,58.1,105.6*,7.8,61.3*,29.6
COc1cccc(OC)c1C1=NCC(=O)Nc2c1oc1ccc(Br)cc21,58.4,70.3*,75.9*,-3.1,26.4,57.1*,67.8*,77.8*
COc1ccc(C#Cc2ccc([C@H]3[C@H]4CN(C(=O)Cc5ccncc5)CCCCN4[C@H]3CO)cc2)cc1,.,.,42.8,.,.,.,.,.
CC12CCC3C(CC=C4CC(O)CCC43C)C1C/C(=C\c1ccccc1F)C2=O (stereo unspecified),99.2*,77.8*,-8.0,4.0,-2.4,0.9,27.4,.
O=c1[nH]c2ccccc2n1C1CCN(Cc2ccc(-c3nc4ccccc4nc3-c3ccccc3)cc2)CC1,.,.,47.9,.,.,.,.,.
COC(=O)[C@@H]1[C@@H](CO)[C@@H]2Cn3c(ccc(-c4ccccc4F)c3=O)[C@H]1N2C(=O)C1CC1,.,.,1.7,.,.,.,.,.
C[C@H]1CCCC(=O)CCC/C=C/c2cc(O)cc(O)c2C(=O)O1,12.3,21.8,26.5,10.4,-9.8,-0.2,.,.
